According to PubChem BioAssay AID463176 (Southern Research Specialized Biocontainment Screening …, 2010):
Calls of active or inactive are those of the source.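 The calls were made as follows: active = inhibition above 30% at one or more tested concentrations in the dose response; inactive = inhibition below 30% at every tested concentration.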

Assay: PhoP regulon inhibitors in S. Typhimurium, late-stage follow-up, synthesized compounds, set 5 (AID 463176)
Conditions: S. Typhimurium PhoP-promoter GFP reporter, fluorescence, 4 h; series mostly up to 150 µM

| SMILES | outcome |
| --- | --- |
| COc1cccc(NC(=O)N2CCCN(Cc3ccccc3F)C2)c1 | inactive |
| O=C1C2=C(Nc3ccccc3SC2c2cccnc2)c2ccccc21 (stereo unspecified) | inactive |
| O=C1C2=C(Nc3ccccc3SC2c2ccc(Cl)cc2)c2ccccc21 (stereo unspecified) | inactive |
| O=C1C2=C(Nc3ccccc3SC2c2cccc(Br)c2)c2ccccc21 (stereo unspecified) | inactive |
| Clc1ccc(C2Sc3ccccc3N=C3c4ccccc4CC32)cc1 (stereo unspecified) | inactive |
| Cc1ccc(C2Sc3ccccc3N=C3c4ccccc4CC32)cc1 (stereo unspecified) | inactive |
